The supplement of paper PMC8975748
Counter-ions that a name gives are not always drawn.

system: Saccharomyces cerevisiae BY4741 SeMeCo community; assay: z-score of subpopulation abundance vs DMSO median, subpopulation auxotrophic for HL; higher = larger share of this subpopulation than in DMSO controls; details: 10 µM; 24 h; SM minimal medium; subpopulation (auxotrophy): HL
Procedure: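 Fluorescent four-plasmid SeMeCo (self-establishing metabolically cooperating S. cerevisiae BY4741 community; plasmids pH-mRuby2, pL-mWasabi, pU-eCFP, pM-TagRFP657) was grown 24 h in minimal SM medium with each Selleck FDA-approved drug at 10 µM in 384-well plates. Cells were fixed and imaged by high-content confocal microscopy. For each auxotrophic subpopulation (and the prototroph), a z-score gives the deviation from the DMSO vehicle-control population median.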

Point of comparison: `O=C1[C@H]2CCCC[C@H]2C(=O)N1CCCCN1CCN(c2nsc3ccccc23)CC1` [Perospirone hydrochloride], “z-score of subpopulation abundance” value -0.17. Against it:
- NC[C@@H]1O[C@H](O[C@H]2[C@@H](O)[C@H](O[C@@H]3[C@@H](O)[C@H](N)C[C@H](N)[C@H]3O[C@H]3O[C@H](CO)[C@@H](O)[C@H](O)[C@H]3N)O[C@@H]2CO)[C@H](N)[C@@H](O)[C@@H]1O [Paromomycin Sulfate] — higher, 0.39
- CC(C)C(=O)c1c(C(C)C)nn2ccccc12 [Ibudilast] — lower, -0.96
- CC(=O)O[C@H]1C[C@@H]2CC[C@@H]3[C@H](CC[C@@]4(C)[C@H]3C[C@H]([N+]3(C)CCCCC3)[C@@H]4OC(C)=O)[C@@]2(C)C[C@@H]1N1CCCCC1 [Vecuronium Bromide] — lower, -0.24
- O=C(c1ccc(F)cc1)C1CCN(CCn2c(=O)[nH]c3ccccc3c2=O)CC1 [Ketanserin] — higher, 0.13
- O=C1N=C(O)NC1(c1ccccc1)c1ccccc1 [Phenytoin Sodium] — lower, -0.83
- COC1C(O)CC(=O)OC(C)CC=CC=CC(OC2CCC(N(C)C)C(C)O2)C(C)CC(CC=O)C1OC1OC(C)C(OC2CC(C)(O)C(O)C(C)O2)C(N(C)C)C1O (stereo not given) [Spiramycin] — higher, 0.65
- COc1ccc2c(c1)c(CC(=O)OCC(=O)O)c(C)n2C(=O)c1ccc(Cl)cc1 [Acemetacin] — higher, 0.11
- C[C@H]1c2cccc(O)c2C(O)=C2C(=O)[C@]3(O)C(O)=C(C(N)=O)C(=O)[C@@H](N(C)C)[C@@H]3[C@@H](O)[C@@H]21 [Doxycycline monohydrate] — lower, -0.19
- C[N+](C)(C)CCO.[Cl-] [Choline Chloride] — lower, -0.62
- NS(=O)(=O)Cc1noc2ccccc12 [Zonisamide] — higher, 0.85
- COc1ccccc1OCC(O)CN1CCN(CC(=O)Nc2c(C)cccc2C)CC1 (stereo not given) [Ranolazine 2HCl] — higher, 0.26
- CCCCNC(=O)NS(=O)(=O)c1ccc(C)cc1 [Tolbutamide] — lower, -0.54
- C1CCN2C[C@@H]3C[C@@H](CN4CCCC[C@@H]34)[C@H]2C1 [(-)-Sparteine Sulfate] — higher, 1.4
- COC(=O)C1=C(C)NC(C)=C(C(=O)OC2CCCN(Cc3ccccc3)C2)C1c1cccc([N+](=O)[O-])c1 (stereo not given) [Benidipine HCl] — higher, 1.55
- CC1(C)S[C@@H]2[C@H](NC(=O)[C@H](N)c3ccc(O)cc3)C(=O)N2[C@H]1C(=O)O [Amoxicillin Sodium] — lower, -1.14
- CNC1CCCN(c2c(F)cc3c(=O)c(C(=O)O)cn(C4CC4)c3c2OC)C1 (stereo not given) [Balofloxacin] — lower, -0.7
- COc1ccccc1N1CCN(CCCNc2cc(=O)n(C)c(=O)n2C)CC1 [Urapidil HCl] — lower, -0.53
- OC1(c2ccc(Cl)c(C(F)(F)F)c2)CCN(CCCC(c2ccc(F)cc2)c2ccc(F)cc2)CC1 [Penfluridol] — higher, 0.46
- C[C@]12CC[C@@H]3c4ccc(OS(=O)(=O)O)cc4CC[C@H]3[C@@H]1CCC2=O [Estropipate] — lower, -0.81
- CCCN1CCCC[C@H]1C(=O)Nc1c(C)cccc1C [Ropivacaine HCl] — lower, -0.74
- Cn1c(=O)c2[nH]cnc2n(C)c1=O [Aminophylline] — higher, 0.54
- CS(=O)(=O)c1ccc(C2=C(c3ccccc3)C(=O)OC2)cc1 [Rofecoxib] — higher, 0.69
- CO/N=C(\C(=O)N[C@@H]1C(=O)N2C(C(=O)O)=C(Cn3ccc(=N)n3CCO)CS[C@H]12)c1csc(N)n1 [Cefoselis Sulfate] — lower, -1.68
- CC[C@@]1(O)C(=O)OCc2c1cc1n(c2=O)Cc2cc3cc(O)ccc3nc2-1 [(S)-10-Hydroxycamptothecin] — higher, 0.62
- C=CC[N+]1([C@H]2C[C@H]3[C@@H]4CC[C@H]5C[C@H](O)[C@@H](N6CCOCC6)C[C@]5(C)[C@H]4CC[C@]3(C)[C@H]2OC(C)=O)CCCC1 [Rocuronium Bromide] — lower, -0.71
- CC1(C)S[C@@H]2[C@H](NC(=O)COc3ccccc3)C(=O)N2[C@H]1C(=O)O [Penicillin V potassium salt] — lower, -0.72
- CC1(C)S[C@@H]2[C@H](NC(=O)C(C(=O)O)c3ccccc3)C(=O)N2[C@H]1C(=O)O (stereo not given in full) [Carbenicillin disodium] — lower, -0.49
- CC[C@H](C)C(=O)O[C@H]1C[C@H](O)C=C2C=C[C@H](C)[C@H](CC[C@@H](O)C[C@@H](O)CC(=O)O)[C@H]21 [Pravastatin] — higher, 0.42
- CCN1CCN(c2cc3c(cc2F)c(=O)c(C(=O)O)cn3C2CC2)CC1 [Enrofloxacin] — lower, -0.47
- Cc1cccc(N(C)C(=S)Oc2ccc3ccccc3c2)c1 [Tolnaftate] — lower, -0.75
- Oc1ccc(Cl)c2cccnc12 [Cloxiquine] — higher, 17.4
- CC(Cc1ccc(O)c(O)c1)C(C)Cc1ccc(O)c(O)c1 (stereo not given) [Nordihydroguaiaretic acid (NDGA)] — lower, -0.39
- Nc1nc(/C(=C/CC(=O)O)C(=O)N[C@@H]2C(=O)N3C(C(=O)O)=CCS[C@H]23)cs1 [Ceftibuten dihydrate] — higher, -0.1
- CC[N+](CC)(CC)CCOc1cccc(OCC[N+](CC)(CC)CC)c1OCC[N+](CC)(CC)CC [Gallamine Triethiodide] — lower, -1.15
- CN1CC2c3ccccc3Oc3ccc(Cl)cc3C2C1 (stereo not given) [Asenapine maleate] — higher, 0.5
- C[C@]12CC[C@@H]3c4ccc(O)cc4C[C@@H](CCCCCCCCC[S+]([O-])CCCC(F)(F)C(F)(F)F)[C@H]3[C@@H]1CC[C@@H]2O (stereo not given in full) [Fulvestrant] — higher, 0.87
- CC(C(=O)O)c1ccc2c(c1)Cc1cccnc1O2 (stereo not given) [Pranoprofen] — lower, -0.22
- Cc1ccc2c(Cl)cc(Cl)c(O)c2n1 [Chlorquinaldol] — higher, 19.8
- O=C(Cn1cnnn1)N[C@@H]1C(=O)N2C(C(=O)O)=C(CSc3nncs3)CS[C@H]12 [Ceftezole] — lower, -0.41
